# Screens deposited in PubChem BioAssay by University of Kansas High Throughput Screening Laboratory.
# This excerpt belongs to a sample that is enriched for hits.
# Pf apPOL block – Pf-apPOL DNA polymerase inhibition | Recombinant Pf-apPOL, molecular beacon fluorescence, 1.5 h | inhibition, % at 10 µM | 0.25% of 210,000 active
# mHTT CaM bind – inhibitors of human mutant huntingtin-calmodulin interaction | P42858 | AlphaScreen His-mHTT/GST-CaM binding, luminescence | inhibition, % at 15 µM | 3.6% of 190,000 active | AID 1671202;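 further: 0% = both proteins with DMSO and 100% = one protein alone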
# * hit, by the source's call; . = no result given; ! = not active in a repeat. No stated cut-off is given here; in the data, active means inhibition above about 50%; inactive means the rest.
SMILES,Pf apPOL block,mHTT CaM bind
COc1ccc(NC(=O)CSc2cccc3cccnc23)cc1,-6.7,53.1*!
Cc1cc(F)ccc1NC(=O)c1csc(-c2ccc(N3CCCC3)nc2)n1,0.2,-7.0
CN(C(=O)Cc1c(C(=O)O)[nH]c2ccc(Cl)cc12)c1ccc(Br)cc1,0.6,10.0
CC(=O)N(CN1C(=O)C2CCCCC2C1=O)c1ccccc1C (stereo not drawn),-2.0,-6.0
Cc1ccc(C(c2ccc(C)o2)c2cc3c(cc2[N+](=O)[O-])OCCO3)o1,-6.0,56.0*
Cc1ccc2c(c1)NC(c1ccc([N+](=O)[O-])cc1)C1=C(CC(C)(C)CC1=O)N2 (stereo not drawn),-6.4,18.4
COc1cccc(-c2noc(C3CCCN3C(=O)NCc3ccc(C)cc3)n2)c1 (stereo not drawn),1.1,19.0
CCSc1nnc2c(n1)OC(c1cc(OC)c(O)c(OC)c1)Nc1ccccc1-2 (stereo not drawn),94.6*,-3.0
Cc1ccc(C2CC(c3ccccc3O)=NC3(CCN(C)CC3)N2)cc1 (stereo not drawn),6.5,38.2
COc1ccc(-c2cn[nH]c2-c2ccc(OCCN3CCOCC3)cc2O)cc1OC,-3.6,18.5
COc1cc([N+](=O)[O-])cc2c1NC(c1ccc(Br)cc1)C1CC=CC21 (stereo not drawn),-1.2,33.0
Cc1ccc(C(=O)Nc2ccc(N3CCCC3)cc2)cc1Cl,-3.2,99.7*
COc1cc(/C=C2\C(=O)ON=C2C)ccc1OCc1ccccc1F,-4.5,41.0
Cn1nc(-c2ccc(NC(=O)Cc3ccc(Cl)cc3)cc2)ccc1=O,-7.4,7.9
CC1C(=O)N(Cc2cn(CCC3OCCO3)nn2)CCS(=O)(=O)N1Cc1ccc(-c2ccccc2)cc1 (stereo not drawn),7.3,74.1*
O=C(C=Cc1ccccc1)Oc1ccc2c(c1)OC(=Cc1ccco1)C2=O,5.5,79.3*
COC(=O)c1[nH]nc(-c2n[nH]c(C(=O)OC)c2[N+](=O)[O-])c1[N+](=O)[O-],.,-7.3
NNC(=O)c1c(NC(=O)c2ccccc2)sc2c1CCC2,-8.7,64.3*
COc1ccc(OC)c(/C=C2/C(=O)NC(=O)N(Cc3ccc(F)cc3)C2=O)c1,0.5,34.0
O=C1N/C(=C\c2ccc(N3CCCC3)cc2)C(=O)N1Cc1ccccc1Cl,87.7*,13.0
COc1ccccc1CNC(=O)c1nnn2c1COC(c1ccc(C)cc1)C2 (stereo not drawn),3.4,0.8
COc1ccc(-c2nc3n(n2)C(c2ccccc2)C2=C(CC(C)(C)CC2=O)N3)cc1 (stereo not drawn),-4.1,51.6*
Cn1cccc1C(=O)N1CCCCC1c1nncn1CC1CC1 (stereo not drawn),-1.7,-1.3
O=C(c1ccccc1F)N1CCCCC1CCN1CCCCCC1 (stereo not drawn),-13.5,0.1
CCN(CC)c1ccc(NC(=O)c2ccc(OC)c([N+](=O)[O-])c2)cc1,-0.9,61.9*
SMILES,Pf apPOL block,mHTT CaM bind
Cc1ccc(NC(=O)Nc2ccc(Cl)cc2)cc1,-14.6,-1.6
O=C(Nc1ccc(N2CCCC2)cc1)c1cc(Br)ccc1Cl,0.1,86.3*
CCNS(=O)(=O)c1cccc2c1C(=O)c1ccccc1C2=O,4.1,12.0
CC(C)N1C(=O)c2ccccc2Oc2ccc(NC(=O)c3cccs3)cc21,-10.0,16.1
COc1ccc(NCc2ccc(C)cc2C)cc1OC,1.2,82.9*
COc1ccc(C2C3=C(Nc4ncnn42)c2ccccc2OC3c2cccc(Cl)c2)cc1 (stereo not drawn),-9.6,41.0
O=C1OC(c2ccccc2)=N/C1=C/c1ccc(-c2ccc(Cl)c(C(=O)O)c2)o1,-2.2,20.0
Cn1cnnc1Sc1ccc([N+](=O)[O-])c2ncccc12,5.2,1.5
C[C@H](c1ccccc1)N1C[C@@H](COCc2ccccc2)Oc2cc(N3CC[C@H](N(C)C)C3)ccc2S1(=O)=O,-3.8,-6.5
CCn1nc(C)c(CN(CC(C)C)C(=O)c2ccc(NC(C)=O)cc2)c1C,-12.5,-0.5
Cc1ccc(-n2ncc3c(N4CCOCC4)ncnc32)c(C)c1,-3.3,56.0*
O=C(Nc1ccc(N2CCCCC2)cc1)c1ccccc1[N+](=O)[O-],-30.1,19.5
CCCNc1c(N)cc(C(F)(F)F)cc1[N+](=O)[O-],-41.2,55.0*
O=C(O)c1cccc(Nc2nc(-c3ccccc3)cs2)c1,1.2,15.8
COc1ccc(CNC(=O)[C@@H]2CC=C[C@@H]3CCN(Cc4ccc(Cl)c(Cl)c4)C(=O)[C@@H]32)cc1,-8.4,94.4*
Cc1cc(C)cc(-n2ccnc(NC(=O)c3ccccn3)c2=O)c1,-15.8,73.5*
OC(COCC12CC3CC(CC(C3)C1)C2)CN1CCCC1 (stereo not drawn),-1.6,10.6
CCOc1cccc2nnc(NC(=O)c3ccc(C(F)(F)F)cc3)n12,2.2,8.9
COc1ccc(-c2nc3n(n2)C(c2ccccc2)C2=C(CCCC2=O)N3)cc1OC (stereo not drawn),-0.5,59.9*
CC1(C)c2ccccc2N(CC(N)=O)C12C=Cc1cc([N+](=O)[O-])ccc1O2 (stereo not drawn),4.1,85.0*
O=C(NCc1ccccn1)c1sc2ccccc2c1Cl,-0.4,-3.3
COc1ncc(C(=O)Nc2cc(F)cc(F)c2)c(C)n1,-2.6,-7.9
Oc1ccc(-c2nc(-c3ccc(F)cc3)c(-c3ccncc3)[nH]2)cc1,17.2,.
O=C(CCC(=O)N1CC2CCCN2c2ccccc21)NCCN1CCCC1 (stereo not drawn),-5.2,68.3*
N#CC1=C(N)Oc2n[nH]c(-c3ccc4c(c3)OCO4)c2C1c1ccc(Cl)cc1 (stereo not drawn),-4.0,81.0*
SMILES,Pf apPOL block,mHTT CaM bind
COc1ccc(NC(=O)Nc2cccc(C)n2)cc1,3.7,-5.8
O=C1C2=C(Nc3[nH]n(-c4ccccc4)c(=O)c3C2c2ccc([N+](=O)[O-])cc2)c2ccccc21 (stereo not drawn),1.4,50.0*
OCC(CO)(CO)NCC(O)Cn1c2ccccc2c2ccccc21 (stereo not drawn),3.7,2.4
O=C1C(=O)N(Cc2ccc(F)cc2)c2ccc(Br)cc21,-1.4,70.0*
O=C(Nc1cccnc1)C(=O)Nc1cccnc1,-5.4,81.7*
CCN(Cc1ccccc1)S(=O)(=O)c1ccc(F)c(C(=O)Nc2cc(C)ccc2OC)c1,30.8,-4.0
CCNC(=O)C1CC(c2ccc(OC)c(OC)c2)CN(C(C)=O)C1 (stereo not drawn),-1.5,0.6
CCOc1ccc(-c2csc(N)n2)cc1Cl,-5.3,23.5
COc1cccc(C2C=C(c3ccc(C)cc3)Nc3ncnn32)c1 (stereo not drawn),-5.2,18.0
O=C1OC(c2cccc(I)c2)=N/C1=C\c1ccccc1Cl,-0.8,4.0
Cc1ccccc1Nc1ncnc2c1nc1n2CCCC1,-3.4,-3.4
Cc1cccc(NC(c2cccc(Cl)c2)c2ccc3cccnc3c2O)n1 (stereo not drawn),-1.5,98.0*
N#Cc1cc(Nc2ccccc2Cl)c([N+](=O)[O-])cc1C#N,2.5,15.0
COc1ccc(C)cc1NC(=O)c1cc(S(=O)(=O)NCCc2ccccc2)ccc1F,-4.2,64.0*
O=C(Cn1ccc2ccccc21)N1CCC(COCc2ccccc2)CC1,-15.9,58.0*
Cc1ccc(NCc2ccc(Cl)nc2)c(NCc2ccc(Cl)nc2)c1,-3.6,54.0*
O=Cc1cn[nH]c1-c1ccccc1,-4.1,-5.6
CN(C)c1cccc(C(=O)NCC2(c3ccccc3)CCOCC2)c1,-4.0,-3.4
